A549 tox – A549 cytotoxicity, counter-screen for Nrf2 inhibitors; Potency, µM (series often up to 46 µM), for inactives: top-dose activity change, negative = cytotoxicity, actives largely listed as inhibitors; A549 ARE-Fluc cells, CellTiter-Fluor viability, 18-24 h; AID 504648; hit rate 0.16% among 390,000; further: on the % scale 0 is the no-effect control and ±100 the full control effect
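A549 ARE-Fluc cells in 5% FBS OPTI-MEM, 5000 cells/well, rested 2 h then exposed to compounds in concentration-response for 18-24 h at 37 °C. Viability by CellTiter-Fluor fluorescence (Ex 405/Em 525) after 30 min; luciferase luminescence (BugLite, 15 min, RT) read afterwards.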
TGFb SMAD3 inh – blocks TGF-b signaling; HepG2 CAGA-GFP TGF-b/SMAD3 reporter, GFP fluorescence, 18 h; TGF-beta stimulated, 500 pg/mL final; Potency, µM (doses to about 46.1 µM), without a hit: at the highest dose activity, negative = inhibition, usual class: inhibitors; hit rate 1.2% among 410,000; further: on the % scale 0 is the no-effect control and ±100 the full control effect; nearly all actives have a fitted effect of over 65% in size
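Inhibition of TGF-beta-driven CAGA-GFP reporter expression in HEPG2 cells is measured by cellular GFP fluorescence after 18 h stimulation with 500 pg/mL recombinant TGF-beta in 1% FBS medium at 37 degrees C.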
ATXN2 expr inh – inhibitors of ATXN2 expression | Potency, µM (titrated, usually from 57 µM), without a hit: at the highest dose activity change, negative = inhibition, hits mostly inhibitors | hit rate 0.72% among 360,000 | HEK-293 ATXN2-luciferase reporter, luminescence, 24 h; further: on the % scale 0 is the no-effect control and ±100 the full control effect; nearly all actives have a fitted effect of over 55% in size
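ATXN2-luciferase reporter cells (luciferase flanked by upstream and downstream ATXN2 gene portions) were treated 24 h at 37 °C with compounds at up to 57 uM. SteadyGlo luminescence gave expression; GF-AFC fluorescence gave viability.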
Nrf2 block – blocks Nrf2 signaling; A549 ARE-Fluc reporter, luciferase luminescence, 18-24 h; Potency, µM (highest dose often 46 µM), for the others: top-dose activity change, negative = inhibition, hits mostly inhibitors; hit rate 2.1% among 360,000; AID 504444; further: on the % scale 0 is the no-effect control and ±100 the full control effect; nearly all actives have a fitted effect of over 60% in size
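Nrf2 function is reported as luminescence of an ARE-controlled luciferase in A549 cells. Compounds were tested at several concentrations, and a CellTiter-Fluor read on the same wells flagged cytotoxicity.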
HepG2 tox – counter-screen for TGF-b inhibitors: cytotoxicity in HepG2 cells; AID 588856; HepG2 CAGA-GFP viability, ATP luminescence, 18 h; hit rate 0.76% among 410,000; Potency, µM (highest dose often 46.1 µM), for the others: at the top dose activity change, negative = cytotoxicity, hits mostly cytotoxic
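HepG2 CAGA-GFP cells (1000/well, DMEM with 1% FBS) received compound, then TGF-beta at 500 pg/mL final, and were incubated 18 hours at 37 degrees C. Viability was read by CellTiter-Glo luminescence. Media-only wells were set as complete cell-killing and DMSO as no toxicity.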
S2 tox – cell viability loss in ATXN counter-screen; S2 cells (HEK-293 line with an ATXN2-luciferase reporter) viability, CellTiter-Fluor protease fluorescence, 24 h; Potency, µM (doses to about 56.7 µM), usual class: cytotoxic; hit rate 0.49% among 400,000; AID 651635; further: nearly all actives have a fitted effect of over 40% in size
* = called active by the depositor; i = inactive; u = inconclusive; x = no result shown; [ ] = remark or other dose. Sampled rows, rich in hits. Any-hit rate of the full collection: about 3.8%. The call rests on the fitted dose curve; in most records, active means well fitted curve in the direction sought with a large enough effect; inconclusive means small, poorly fitted or top-dose-only effect, or another doubt; inactive means no such curve, though single readings can be large; an effect the other way counts as inactive or inconclusive. Potency means the concentration at half of the fitted maximal effect.

SMILES	A549 tox	TGFb SMAD3 inh	ATXN2 expr inh	Nrf2 block	HepG2 tox	S2 tox
OCc1ccc2c(c1)c(-c1ccc3c(c1)OCCO3)c(-c1ccccc1)n2-c1ccccc1	-1%	20µM*	u	-16%	-8%	u
CC(O)CNCc1ccccc1C(F)(F)F (stereo not drawn)	3%	-2%	1%	-2%	-7%	i
CC(=O)NC(c1ccc(Cl)cc1)c1ccc2cccnc2c1O (stereo not drawn)	1%	u	x	u	-18%	u
COc1ccc(-c2nc3ccccn3c2Nc2ccccc2C)cc1	-1%	x	x	u	x	x
COc1ccc(C(=O)Nc2cccc(C(=O)N/N=C/c3ccc(OC)cc3OC)c2)cc1	1%	-5%	11µM*	u	9%	i
CCCC(=O)NC(c1ccccc1Cl)c1ccc2cccnc2c1O (stereo not drawn)	-16%	u	3.2µM*	u	-3%	i
O=C(NS(=O)(=O)Nc1ccccc1)C1=C(N2CCCC2)COC1=O	2%	-14%	-3%	7%	-3%	i
Cn1c(-c2ccc3ccccc3n2)[n+](C)c2ccccc21	-21%	u	21%	u	1%	i
CCn1c(C)nc2cc(C(=O)N/N=C(\C)c3ccc(OC)cc3O)ccc21	-14%	u	u	23µM*	-27%	i
COc1ccc(CNCCC(c2ccc(F)cc2)c2ccc(OC)cc2)cc1 (stereo not drawn)	10%	u	-14%	26%	-97%	i
COc1ccccc1Cc1c(-c2ccco2)nc2ccc(Cl)cn12	x	16µM*	-8%	x	-96%	u
COc1ccc(OC)c(C(Cc2ccnc3ccccc23)Cc2ccnc3ccccc23)c1	x	u	x	x	-97%	x
CC(NCc1ccc(OCc2ccc(Cl)cc2)cc1)C(O)c1ccccc1 (stereo not drawn)	u	14µM*	u	u	16µM*	u
CCN1C/C(=C/c2cccc([N+](=O)[O-])c2)C(=O)/C(=C/c2cccc([N+](=O)[O-])c2)C1	-14%	u	3.2µM*	10%	-53%	4µM*
CCCCn1c(SCC(=O)Nc2cc(C(F)(F)F)cc(C(F)(F)F)c2)nnc1C(CC)N(C)C (stereo not drawn)	u	66%	u	13µM*	-10%	i
O=C(O)Cn1cc(C(=O)c2ccco2)c2ccccc21	-1%	1%	6%	-1%	-15%	i
COc1cccc(CNc2ncnc3ccc(-c4c(C)noc4C)cc23)c1	-1%	u	69%	12µM*	-33%	i
CC(C)(C)c1ccc(-c2cc(-c3ccccc3O)[nH]n2)cc1	u	18µM*	107%	u	-59%	u
Nc1nc(-c2ccccn2)nc(N)c1Cc1ccccc1F	-8%	u	u	u	-25%	i
O=Cc1ccccc1C=O	x	x	9%	x	x	i
COc1ccc(Cn2ncc3c4sc(C)cc4n(C)c3c2=O)cc1	-4%	x	x	2%	x	x
CCN(Cc1ccncc1)Cc1ccc2c(c1)CN(C(=O)c1cccc(-n3nc(C)cc3C)c1)CCO2	x	x	x	x	x	i
COc1ccc([C@H]2C[C@H](n3cc(C4CC4)nn3)[C@@H](O)CN2CC2CCCCC2)cc1	x	u	u	x	-114%	u
COc1ccc(CN(C(=O)CCC(=O)Nc2cc(C)on2)C(C(=O)NC(C)(C)C)c2cccc(OC)c2OC)cc1 (stereo not drawn)	-3%	8%	-11%	u	-4%	i
CCNC(=S)Nc1ccc(Cl)c([N+](=O)[O-])c1	u	-8%	-18%	18µM*	-15%	i
SMILES	A549 tox	TGFb SMAD3 inh	ATXN2 expr inh	Nrf2 block	HepG2 tox	S2 tox
CCn1c(SCC(=O)N/N=C/c2c[nH]c3ccccc23)nnc1-c1ccc(C(C)(C)C)cc1	u	-6%	4%	16µM*	-17%	i
Cc1ccc(NS(=O)(=O)c2ccc(-n3cccn3)cc2)cc1F	-2%	u	-24%	15µM*	-28%	i
CCOc1ccc(Br)cc1S(=O)(=O)Nc1cccc(S(=O)(=O)N(C)c2ccccc2)c1	10%	11µM*	-7%	u	-31%	i
CC(C)C[C@H](NC(=O)OC(C)(C)C)C(=O)N/N=C/C1=Cc2ccccc2OC1C (stereo partly drawn)	u	u	u	21µM*	-64%	u
Brc1ccc(-c2cn3nc4c(nc3n2)CCCC4)cc1	0%	23%	-20%	u	-11%	u
CC(C)(C)CC(=O)Nc1ccc(Nc2ccccc2)cc1	-1%	1%	35%	u	-7%	i
COc1ccc(OC)c(NC(=O)CSC2=NN3CCCC(=O)N=C3S2)c1	1%	-9%	-15%	-10%	-5%	i
COc1ccccc1NS(=O)(=O)c1ccc(Cl)c(NC(=S)NC(=O)C2CCCC2)c1	-4%	u	-15%	u	-1%	i
Cc1cccc(CN2CCC(C(=O)Nc3cccc(-c4cccc(F)c4)c3)CC2)n1	-26%	u	u	u	-38%	i
CN(Cc1ccccc1)C(=O)c1cccc(NC(=O)Cc2cccc([N+](=O)[O-])c2)c1	-3%	u	u	16µM*	-13%	u
COc1ccc(-c2csc(NC(=O)CSCC(=O)Nc3cc(C)on3)n2)cc1	0%	-28%	28%	5%	-1%	u
O=C(COc1cccc(F)c1)Nc1nc(-c2cccnc2)cs1	8%	2%	x	1%	-13%	i
O=C(CSc1nc2nc(-c3cccs3)cc(C(F)(F)F)c2c(=O)[nH]1)Nc1ccc(F)c(F)c1	-14%	u	u	u	-54%	i
COc1cccc(N2CCN(C(=O)c3nc(-c4ccc(Cl)cc4)n4c3CCCCC4)CC2)c1	-16%	16µM*	-36%	-28%	-38%	u
c1ccc(-c2nc(NC3CCCC3)c3ccccc3n2)cc1	u	u	-27%	23µM*	-18%	i
O=C(NC(c1ccc(-c2ccccc2)cc1)c1cnccn1)C1CCN(CCOc2ccc(F)cc2)CC1 (stereo not drawn)	x	13µM*	u	x	18µM*	u
C#CCOCCOCCOCCNc1nc(N2CCN(C(=O)CCCCCCCCCCNC(=O)[C@H](CCCCN)n3cc(CCO)nn3)CC2)nc(N2CCN(C(=O)CCCCCCCCCCNC(=O)[C@H](CCCN=C(N)N)n3cc(C[C@@H](C)CC)nn3)CC2)n1	u	u	20µM*	u	-109%	18µM*

From PubChem BioAssay
